The target of assay [1] is Leukocyte tyrosine kinase receptor (Homo sapiens) (UniProt P29376). The conditions noted are these: at 1 µM.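 Further: each value is the mean inhibition of LTK.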
For assay [2], the target named is Tyrosine-protein kinase Lyn (Homo sapiens) (UniProt P07948). The note with it: at 0.1 µM.
The target is the same in assay [3]. The conditions noted are these: at 1 µM.
The target is the same in assay [4]. The note with it: at 0.1 µM. The source holds these as a separate data set.
For assay [5] the target is unchanged. The conditions noted are these: at 1 µM. This is another data set of the same source.
Assay [6] has as its target T1, Tyrosine-protein kinase Mer (Homo sapiens) (UniProt Q12866).
T1 sequence (whole entry): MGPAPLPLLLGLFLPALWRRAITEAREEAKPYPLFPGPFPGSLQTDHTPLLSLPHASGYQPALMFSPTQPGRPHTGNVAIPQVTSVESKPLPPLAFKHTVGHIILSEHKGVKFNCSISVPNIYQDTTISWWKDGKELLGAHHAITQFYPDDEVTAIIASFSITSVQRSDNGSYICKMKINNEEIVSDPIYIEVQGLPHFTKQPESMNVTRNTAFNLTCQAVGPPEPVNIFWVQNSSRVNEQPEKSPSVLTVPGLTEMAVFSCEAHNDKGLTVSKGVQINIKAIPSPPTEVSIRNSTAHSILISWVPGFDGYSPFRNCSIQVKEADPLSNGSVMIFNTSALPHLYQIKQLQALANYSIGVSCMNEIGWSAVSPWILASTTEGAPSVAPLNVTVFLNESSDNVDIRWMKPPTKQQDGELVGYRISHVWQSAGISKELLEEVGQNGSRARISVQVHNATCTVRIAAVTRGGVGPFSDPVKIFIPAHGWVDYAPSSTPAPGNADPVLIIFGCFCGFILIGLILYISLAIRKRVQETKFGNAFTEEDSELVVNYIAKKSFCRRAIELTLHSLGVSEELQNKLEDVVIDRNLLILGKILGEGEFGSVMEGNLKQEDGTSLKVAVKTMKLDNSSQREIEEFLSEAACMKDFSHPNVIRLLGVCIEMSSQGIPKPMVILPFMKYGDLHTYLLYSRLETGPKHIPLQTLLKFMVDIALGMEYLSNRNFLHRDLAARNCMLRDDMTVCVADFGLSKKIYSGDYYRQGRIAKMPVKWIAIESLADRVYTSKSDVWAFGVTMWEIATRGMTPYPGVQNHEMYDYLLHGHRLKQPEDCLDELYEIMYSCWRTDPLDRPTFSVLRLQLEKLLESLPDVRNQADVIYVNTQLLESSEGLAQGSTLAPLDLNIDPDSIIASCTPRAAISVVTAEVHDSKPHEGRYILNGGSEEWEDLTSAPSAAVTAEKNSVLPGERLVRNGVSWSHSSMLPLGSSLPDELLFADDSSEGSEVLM
The conditions noted are these: at 0.1 µM.

Assay [7] addresses T1, Tyrosine-protein kinase Mer (Homo sapiens). The note with it: at 1 µM.
Assay [8] has as its target Hepatocyte growth factor receptor (Homo sapiens) (UniProt P08581). The conditions noted are these: at 0.1 µM.
Assay [9] has the same target. The note with it: at 1 µM.
For assay [10], the target named is T2, Muscle, skeletal receptor tyrosine-protein kinase (Homo sapiens) (UniProt O15146).
T2 sequence (whole entry): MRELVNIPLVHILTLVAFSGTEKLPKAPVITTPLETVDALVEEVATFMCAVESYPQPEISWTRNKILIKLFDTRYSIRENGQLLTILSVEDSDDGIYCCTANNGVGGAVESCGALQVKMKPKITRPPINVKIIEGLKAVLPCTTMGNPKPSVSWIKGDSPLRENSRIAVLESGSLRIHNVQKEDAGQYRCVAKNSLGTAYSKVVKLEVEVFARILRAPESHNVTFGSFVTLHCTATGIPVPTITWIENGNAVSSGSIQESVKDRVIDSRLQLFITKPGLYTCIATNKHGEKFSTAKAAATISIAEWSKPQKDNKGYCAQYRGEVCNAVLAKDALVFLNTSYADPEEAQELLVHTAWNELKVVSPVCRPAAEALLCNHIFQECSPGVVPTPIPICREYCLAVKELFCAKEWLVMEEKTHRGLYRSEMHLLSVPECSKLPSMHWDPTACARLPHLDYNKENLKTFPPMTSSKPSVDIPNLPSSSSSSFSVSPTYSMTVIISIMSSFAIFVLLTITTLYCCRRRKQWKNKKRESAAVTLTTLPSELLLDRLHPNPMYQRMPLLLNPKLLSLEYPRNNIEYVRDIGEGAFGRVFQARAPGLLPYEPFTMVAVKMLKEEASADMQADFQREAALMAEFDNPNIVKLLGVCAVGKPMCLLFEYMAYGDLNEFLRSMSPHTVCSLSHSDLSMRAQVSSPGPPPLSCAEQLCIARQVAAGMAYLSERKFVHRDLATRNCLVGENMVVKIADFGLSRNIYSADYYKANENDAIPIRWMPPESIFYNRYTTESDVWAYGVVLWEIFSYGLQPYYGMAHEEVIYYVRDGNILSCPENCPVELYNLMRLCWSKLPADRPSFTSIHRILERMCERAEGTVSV
The conditions noted are these: at 0.1 µM.

Assay [11] has as its target T2, Muscle, skeletal receptor tyrosine-protein kinase (Homo sapiens). The note with it: at 1 µM.
The target in assay [12] is Platelet-derived growth factor receptor alpha (Homo sapiens) (UniProt P16234). The conditions noted are these: at 0.1 µM.
Assay [13] shares this target. The conditions noted are these: at 1 µM.
Assay [14] concerns Platelet-derived growth factor receptor alpha (Homo sapiens), P16234 [D842V]. The note with it: at 0.1 µM.
Platelet-derived growth factor receptor alpha (Homo sapiens), P16234 [D842V], sequence (P16234 whole entry D842V): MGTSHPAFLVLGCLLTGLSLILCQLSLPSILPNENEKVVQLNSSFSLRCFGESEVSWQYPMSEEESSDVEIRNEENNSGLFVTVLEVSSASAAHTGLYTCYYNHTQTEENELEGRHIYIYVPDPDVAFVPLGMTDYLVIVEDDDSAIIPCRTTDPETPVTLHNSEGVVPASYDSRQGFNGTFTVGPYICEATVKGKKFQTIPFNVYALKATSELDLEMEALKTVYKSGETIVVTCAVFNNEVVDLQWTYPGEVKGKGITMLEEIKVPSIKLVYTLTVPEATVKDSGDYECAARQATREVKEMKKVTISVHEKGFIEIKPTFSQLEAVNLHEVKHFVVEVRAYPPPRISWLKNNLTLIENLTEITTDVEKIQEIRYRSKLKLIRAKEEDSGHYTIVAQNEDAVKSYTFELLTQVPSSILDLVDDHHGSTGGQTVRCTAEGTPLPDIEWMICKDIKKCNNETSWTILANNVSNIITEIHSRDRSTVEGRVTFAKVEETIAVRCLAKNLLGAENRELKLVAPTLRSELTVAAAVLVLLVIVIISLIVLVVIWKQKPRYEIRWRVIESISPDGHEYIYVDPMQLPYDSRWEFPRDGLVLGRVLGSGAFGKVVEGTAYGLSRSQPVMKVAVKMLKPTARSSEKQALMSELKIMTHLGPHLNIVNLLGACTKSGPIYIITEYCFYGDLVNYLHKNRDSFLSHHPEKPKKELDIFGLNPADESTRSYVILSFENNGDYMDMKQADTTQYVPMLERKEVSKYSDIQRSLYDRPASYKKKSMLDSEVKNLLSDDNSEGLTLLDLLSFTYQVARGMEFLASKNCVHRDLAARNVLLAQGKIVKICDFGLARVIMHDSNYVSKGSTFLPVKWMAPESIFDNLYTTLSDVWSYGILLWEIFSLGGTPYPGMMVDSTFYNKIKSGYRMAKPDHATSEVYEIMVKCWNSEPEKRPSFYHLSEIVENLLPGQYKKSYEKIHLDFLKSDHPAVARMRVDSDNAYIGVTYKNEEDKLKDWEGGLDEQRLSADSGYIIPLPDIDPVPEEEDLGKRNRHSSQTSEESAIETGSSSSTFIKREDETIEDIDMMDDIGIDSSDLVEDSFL
For assay [15] the test system is unchanged. The note with it: at 1 µM.
For assay [16], the system named is Platelet-derived growth factor receptor alpha (Homo sapiens), P16234 [T674I]. The conditions noted are these: at 0.1 µM.
Platelet-derived growth factor receptor alpha (Homo sapiens), P16234 [T674I], sequence (P16234 whole entry T674I): as the sequence (P16234 whole entry D842V) above, with T674I, V842D counted along it
Assay [17] shares this test system. The note with it: at 1 µM.
In assay [18] the test system is Platelet-derived growth factor receptor alpha (Homo sapiens), P16234 [V561D]. The conditions noted are these: at 0.1 µM.
Platelet-derived growth factor receptor alpha (Homo sapiens), P16234 [V561D], sequence (P16234 whole entry V561D): as the sequence (P16234 whole entry D842V) above, with V561D, V842D counted along it
For assay [19] the test system is unchanged. The conditions noted are these: at 1 µM.
Assay [20] has as its target Platelet-derived growth factor receptor beta (Homo sapiens) (UniProt P09619). The note with it: at 0.1 µM.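 Further: reported value is the mean percent inhibition of the kinase.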

Molecules are shown by their SMILES.

Hepatocyte growth factor receptor (Homo sapiens), sequence (P08581 whole entry): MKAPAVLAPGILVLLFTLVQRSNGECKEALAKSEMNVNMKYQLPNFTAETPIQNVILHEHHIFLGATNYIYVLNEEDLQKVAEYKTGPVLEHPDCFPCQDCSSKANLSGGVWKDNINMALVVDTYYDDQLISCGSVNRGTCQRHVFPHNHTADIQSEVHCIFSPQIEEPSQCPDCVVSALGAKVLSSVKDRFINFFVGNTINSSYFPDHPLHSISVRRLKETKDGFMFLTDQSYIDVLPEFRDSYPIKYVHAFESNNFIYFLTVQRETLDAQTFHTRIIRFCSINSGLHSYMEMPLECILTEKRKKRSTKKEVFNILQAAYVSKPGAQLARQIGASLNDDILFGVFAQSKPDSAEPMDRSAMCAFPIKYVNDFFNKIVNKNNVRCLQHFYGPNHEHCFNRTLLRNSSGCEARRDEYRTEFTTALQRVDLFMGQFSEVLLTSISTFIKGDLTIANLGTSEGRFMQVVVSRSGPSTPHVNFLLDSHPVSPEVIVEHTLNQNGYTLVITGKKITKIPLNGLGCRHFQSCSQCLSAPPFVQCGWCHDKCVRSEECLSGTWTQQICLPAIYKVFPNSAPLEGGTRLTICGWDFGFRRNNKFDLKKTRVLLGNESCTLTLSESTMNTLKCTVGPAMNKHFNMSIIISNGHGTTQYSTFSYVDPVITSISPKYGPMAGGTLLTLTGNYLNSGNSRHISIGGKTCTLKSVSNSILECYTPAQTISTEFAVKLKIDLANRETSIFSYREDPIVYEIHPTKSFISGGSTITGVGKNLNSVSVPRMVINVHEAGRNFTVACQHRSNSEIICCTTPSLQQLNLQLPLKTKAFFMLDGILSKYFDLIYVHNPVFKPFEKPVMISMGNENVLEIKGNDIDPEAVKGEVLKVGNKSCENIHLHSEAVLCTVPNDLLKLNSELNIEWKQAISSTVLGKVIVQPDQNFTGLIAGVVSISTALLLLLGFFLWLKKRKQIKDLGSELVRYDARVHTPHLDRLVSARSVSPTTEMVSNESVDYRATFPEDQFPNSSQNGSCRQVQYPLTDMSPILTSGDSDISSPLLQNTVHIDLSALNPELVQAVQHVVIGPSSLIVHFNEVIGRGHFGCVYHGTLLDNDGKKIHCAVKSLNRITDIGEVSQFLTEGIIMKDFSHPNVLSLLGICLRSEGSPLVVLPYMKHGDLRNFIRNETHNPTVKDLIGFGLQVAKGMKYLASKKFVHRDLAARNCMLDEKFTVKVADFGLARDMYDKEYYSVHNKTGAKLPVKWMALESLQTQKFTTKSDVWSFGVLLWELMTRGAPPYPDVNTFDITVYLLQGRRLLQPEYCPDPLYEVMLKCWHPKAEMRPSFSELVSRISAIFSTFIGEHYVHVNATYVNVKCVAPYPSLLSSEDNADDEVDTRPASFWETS

The inhibition is the relative decrease from the control value, in per cent. For the compound `Fc1ccc(-c2c(-c3ccncc3)nc3n2CCS3)cc1`, the inhibition in assay [1] amounted to 1.53%; in assay [2] it was 2.47%; in assay [3], 6.12%; in assay [4], 1.33%; in [5] it was 3.93%; in assay [6], 1.44%. Further, the inhibition in assay [7] was 1.51%; in assay [8] it was 3.45%; in [9] it was 0.39%; in assay [10], 4.78%; in assay [11], 1.19%; in [12], 4.27%. For the same compound, the inhibition was 11.9% in [13]; 1.59% in assay [14]; 3.82% in assay [15]; 3.55% in [16]; 3.84% in assay [17]; 2.1% in assay [18]. Moreover, the inhibition is 2.96% in [19] and 1.36% in assay [20].

Regarding `Fc1ccc(-c2nc3n(c2-c2ccncc2)CCS3)cc1`, the inhibition was 2.85% in [1]; 3.56% in [2]; 7.36% in assay [3]; 1.97% in assay [4]; 4.29% in assay [5]; 1.16% in [6]. Also, the inhibition in assay [7] was found to be 3.24%; in assay [8], 8.26%; in assay [9] it was 5.29%; in [10] it was 2.08%; in assay [11] it was 2.27%; in assay [12] it was 6.42%. The inhibition in assay [13] was 11.1%; in [14], 4.17%; in assay [15], 3.44%; in assay [16], 5.4%; in assay [17], 6.09%; in assay [18], -0.4%. Further, the inhibition in [19] is 4.82%; in assay [20], 3.87%.

With `C#Cc1cccc(Nc2ncnc3ccc(OCCCCNCCS(C)(=O)=O)cc23)c1`, the inhibition is 28.5% in assay [1]; 7.93% in assay [2]; 26.9% in assay [3]; 5.05% in assay [4]; 21.8% in assay [5]; 2% in assay [6]. In addition, the inhibition is 5.14% in assay [7]; 3.29% in [8]; 8.4% in [9]; 1.86% in assay [10]; 2.93% in assay [11]; 16.4% in [12]. Besides, the inhibition is 30.4% in assay [13]; 6.83% in assay [14]; 11.5% in assay [15]; 8.07% in assay [16]; 25.4% in assay [17]; 5.37% in assay [18]. Moreover, the values for the inhibition in [19] and in assay [20] were 10.6% and 9.53%, respectively.

For `Cc1ccc(NC(=O)c2ccoc2)cc1-c1ccc(C(=O)NCC2CC2)cc1`, the inhibition is 3.16% in assay [1]; 3.73% in assay [2]; 3.68% in assay [3]; 3.72% in [4]; 4.12% in [5]; 1.1% in [6]. Moreover, the inhibition in assay [7] is 1.81%; in [8], 11.4%; in [9], 0.85%; in assay [10], 0.54%; in assay [11], 1.19%; in [12], 3.05%. Moreover, the inhibition in assay [13] was determined as 4.97%; in assay [14] it was 0.3%; in assay [15], 0.74%; in [16], 0.22%; in assay [17], 4.2%; in assay [18], 0.35%. For the same compound, the inhibition in assay [19] worked out at 1%; in assay [20], 1.42%.

As to `COc1ccc(C2=C(N3CCc4ccccc43)C(=O)NC2=O)cc1`, the inhibition in [1] was 5.38%; in assay [2], 6.92%; in assay [3], 6.95%; in assay [4], 5.2%; in assay [5], 5.98%; in assay [6], 1.96%. The inhibition in assay [7] was found to be 1.78%; in assay [8], 6.5%; in assay [9] it was 7.87%; in [10], 2.97%; in assay [11] it was 6.74%; in assay [12] it was 4.56%. In addition, the inhibition was 16.3% in [13]; 5.15% in assay [14]; 8.45% in assay [15]; 7.16% in assay [16]; 10.6% in [17]; 5.61% in assay [18]. For the same compound, the inhibition in assay [19] was 6.87%; in assay [20] it was 5.31%.

On to `c1ccc(-c2n[nH]cc2-c2ccnc(-c3ccc(OCCN4CCOCC4)cc3)c2)nc1`, for which the inhibition in assay [1] is -0.95%; in [2], 1.31%; in assay [3], 10.2%; in assay [4], 1.54%; in assay [5], 7.34%; in assay [6] it was 5.12%. Besides, the inhibition in assay [7] was 5.39%; in [8], 7.49%; in [9], 5.59%; in assay [10], 6.97%; in assay [11], 9.04%; in [12] it was 20.1%. Besides, the inhibition was 58.7% in assay [13]; 18.6% in assay [14]; 71% in assay [15]; 5.25% in assay [16]; -0.97% in assay [17]; 11.7% in [18]. The results for the inhibition in assay [19] and in [20] were 55.5% and 16.2%, respectively.

As to `Cc1nnc(-c2ccc(C)c(-c3ccc(C(=O)NCc4ccc(Cl)cc4)cc3)c2)o1`, the inhibition worked out at 4.02% in assay [1]; 3.85% in assay [2]; 8.64% in assay [3]; 2.14% in assay [4]; 4.87% in assay [5]; 2.04% in [6]. Besides, the inhibition in [7] came to 1.93%; in assay [8] it was 4.09%; in assay [9], 6.08%; in assay [10], 2.38%; in assay [11] it was 0.1%; in [12], 4.51%. Besides, the inhibition in assay [13] was 8.84%; in [14], 3.25%; in assay [15], 2.53%; in assay [16], 6.19%; in [17], 6%; in assay [18] it was 1.34%. For the same compound, the results for the inhibition in assay [19] and in assay [20] were 2% and 1.36%, respectively.

On to `CNC(=O)c1cncc(/C=C/c2c(C)cccc2C)c1`, for which the inhibition is -0.39% in assay [1]; 22.1% in assay [2]; 72.4% in assay [3]; 17.6% in assay [4]; 67.8% in [5]; -0.47% in [6]. The inhibition in assay [7] was 3.56%; in assay [8] it was -0.92%; in assay [9], 1.41%; in assay [10], 3.8%; in assay [11], 5.15%; in assay [12], 8.57%. Moreover, the inhibition in [13] was 34.4%; in [14] it was 0.09%; in assay [15] it was 4.23%; in assay [16] it was 0.35%; in [17], 1.37%; in assay [18], 21.3%. In addition, the inhibition in [19] worked out at 48%; in [20], 7.03%.

The values are drawn from ChEMBL document CHEMBL1961873, “Compounds: GSK PKIS; Assays: Nanosyn kinase panel” (2012).
